PubChem BioAssay (EPA / NIEHS)
Records with an inconclusive call do not appear. Activity calls are given as the source filed them. How the source made its calls, unless noted: active means hit-call score of the fitted dose curve at least 0.9, where 1 is the maximum; inactive means score below 0.9.

Legend:
[1] = BSK_4H_Eotaxin3: BioMAP Diversity Plus: 4H Assay for Eotaxin 3 Biomarker Activity (AID 2283000); conditions: primary human endothelial cells (HUVEC); actives raise or lower the signal;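 further: CCL26 protein level quantified by ELISA in parallel with SRB cytotoxicity check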
In short: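 Readout is Eotaxin-3 (CCL26) level by ELISA in primary human umbilical vein endothelial cells harvested 24 h after chemical exposure; activity fitted in both directions against DMSO control.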

[2] = read-out: Intercellular Adhesion Molecule 1 (ICAM1), ICAM1 (gene 3383); assay: BSK_3C_ICAM1: BioMAP Diversity Plus: 3C Assay for Intercellular Adhesion Molecule 1 (ICAM1) Biomarker Activity (AID 2283003); conditions: primary human endothelial cells (HUVEC); actives raise or lower the signal
In short: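 HUVEC primary cells stimulated under 3C conditions; ICAM1 measured by ELISA 24 h after compound dosing. Curves fitted bidirectionally against the DMSO baseline. Overt cytotoxicity checked by SRB staining of parallel cultures.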

[3] = BSK_3C_Proliferation: Cell Proliferation Assessment in the BioMAP Diversity Plus: 3C Assay (AID 2283006); conditions: primary human endothelial cells (HUVEC)
In short: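 Subconfluent HUVEC (3C system) cultured with chemical; relative cell number read at 48 h by sulforhodamine B total-protein staining (0.1% SRB after 10% TCA fixation, 560 nm). Bidirectional fit relative to DMSO.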

[4] = target: human Retinoid X Receptor beta (RXRb), RXRB (gene 6257) (UniProt P28702); assay: ATG_RXRb_TRANS: Attagene TRANS-FACTORIAL HepG2 Assay for human Retinoid X Receptor beta (RXRb) (AID 2283013; active means hit-call score of the fitted dose curve at least 0.9, where 1 is the maximum)
In short: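 HepG2 cells were transiently transfected with multiplexed GAL4-UAS reporters and a chimeric RXRb-Gal4 construct, then exposed for 24 h. Reporter mRNA was quantified by RT-PCR, FAM labeling, HpaI digestion and capillary electrophoresis; gain of signal was scored against DMSO.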

[5] = read-out: E-selectin (Homo sapiens) (UniProt P16581); assay: BSK_3C_Eselectin: BioMAP Diversity Plus: 3C Assay for Eselectin Biomarker Activity (AID 2283015); conditions: primary human endothelial cells (HUVEC); actives raise or lower the signal;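 further: cell surface E-selectin protein quantified by ELISA 24 h after dosing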
In short: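 HUVEC, 3C stimulation; compound exposure 24 h; E-selectin by ELISA; gain- or loss-of-signal fitted bidirectionally vs DMSO baseline.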

[6] = read-out: Interleukin-1 alpha (IL1a), IL1A (gene 3552); assay: BSK_BE3C_IL1a: BioMAP Diversity Plus: BE3C Assay for Interleukin-1 alpha (IL1a) Biomarker Activity (AID 2283016); conditions: primary human bronchial epithelial cells; actives raise or lower the signal
In short: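 Human primary bronchial epithelial cells, 24 h chemical exposure; IL-1a quantified by ELISA, fitted bidirectionally against DMSO. Cytotoxicity assessed in parallel by SRB total-protein staining at the time of measurement.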

[7] = read-out: Monocyte Chemoattractant Protein-1 (MCP1), CCL2 (gene 6347); assay: BSK_3C_MCP1: BioMAP Diversity Plus: 3C Assay for Monocyte Chemoattractant Protein-1 (MCP1) Biomarker Activity (AID 2283017); conditions: primary human endothelial cells (HUVEC); actives raise or lower the signal
In short: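 HUVEC, 3C system; 24 h chemical exposure; MCP-1 by ELISA; bidirectional curve fit vs DMSO baseline.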

[8] = read-out: Monocyte Chemoattractant Protein-1 (MCP1), CCL2 (gene 6347); assay: BSK_4H_MCP1: BioMAP Diversity Plus: 4H Assay for Monocyte Chemoattractant Protein-1 (MCP1) Biomarker Activity (AID 2283018); conditions: primary human endothelial cells (HUVEC); actives raise or lower the signal
In short: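 Human umbilical vein endothelial cells (4H system) exposed to chemicals for 24 h in 96-well format. MCP-1 measured by ELISA; bidirectional fitting against DMSO, with SRB total-protein staining in parallel cultures for cytotoxicity.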

[9] = read-out: Human Leukocyte Antigen - DR isotype (HLADR), HLA-DRA (gene 3122); assay: BSK_3C_HLADR: BioMAP Diversity Plus: 3C Assay for Human Leukocyte Antigen - DR isotype (HLADR) Biomarker Activity (AID 2283019); conditions: primary human endothelial cells (HUVEC); actives raise or lower the signal;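 further: ELISA of cell-surface HLA-DR on HUVEC 24 h after dosing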
In short: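 HUVEC, 3C stimulation, 24 h post-dose; HLA-DR by ELISA; bidirectional curve fit vs DMSO baseline; gain or loss of signal scored.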

[10] = target: human Peroxisome Proliferator-activated Receptor alpha (PPARa), PPARA (gene 5465) (UniProt Q07869); assay: ATG_PPARa_TRANS: Attagene TRANS-FACTORIAL HepG2 Assay for human Peroxisome Proliferator-activated Receptor alpha (PPARa) (AID 2283001; active means hit-call score of the fitted dose curve at least 0.9, where 1 is the maximum)
In short: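 Gain-of-signal endpoint: reporter mRNA induction relative to DMSO, detected by fluorescent RT-PCR and capillary electrophoresis. HepG2 cells transiently carried GAL4-UAS-driven reporter units plus NR-Gal4 fusion; exposure lasted 24 h.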

[11] = target: human Peroxisome Proliferator-activated Receptor delta (PPARd), PPARD (gene 5467) (UniProt Q03181); assay: ATG_PPARd_TRANS: Attagene TRANS-FACTORIAL HepG2 Assay for human Peroxisome Proliferator-activated Receptor delta (PPARd) (AID 2283002; active means hit-call score of the fitted dose curve at least 0.9, where 1 is the maximum)
In short: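 Multiplexed trans-activation format: HepG2 liver cells expressing exogenous NR-Gal4 chimeras and GAL4-UAS reporters were exposed for 24 h. Reporter mRNA was detected by RT-PCR with capillary electrophoresis fluorescence; activity fitted as gain of signal relative to DMSO.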

[12] = target: Peroxisome proliferator-activated receptor gamma (Homo sapiens) (UniProt P37231); assay: ATG_PPARg_TRANS: Attagene TRANS-FACTORIAL HepG2 Assay for human Peroxisome Proliferator-activated Receptor-gamma (PPARg) (AID 2283007; active means hit-call score of the fitted dose curve at least 0.9, where 1 is the maximum)
In short: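 After 24 h of chemical exposure, transfected HepG2 cells carrying PPARγ-Gal4 chimera reporter constructs are lysed for RNA. Reporter transcripts are measured by RT-PCR and capillary electrophoresis with fluorescent labelling, and gain of signal is fitted versus DMSO.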

[13] = target: human RAR-related Orphan Receptor beta (RORb), RORB (gene 6096) (UniProt Q92753); assay: ATG_RORb_TRANS: Attagene TRANS-FACTORIAL HepG2 Assay for human RAR-related Orphan Receptor beta (RORb) (AID 2283010; active means hit-call score of the fitted dose curve at least 0.9, where 1 is the maximum)
In short: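 HepG2 cells transiently transfected with GAL4-UAS reporter units expressing chimeric NR-Gal4 protein; reporter mRNA measured 24 h after dosing by RT-PCR, 6-FAM labelling and capillary electrophoresis. Gain-of-signal fitted relative to DMSO baseline.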

[14] = target: Retinoic acid receptor RXR-alpha (Homo sapiens) (UniProt P19793); assay: ATG_RXRa_TRANS: Attagene TRANS-FACTORIAL HepG2 Assay for human Retinoid X Receptor alpha (RXRa) (AID 2283012; active means hit-call score of the fitted dose curve at least 0.9, where 1 is the maximum)
In short: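 HepG2 cells transiently transfected with GAL4-UAS reporter units and chimeric RXRa-Gal4 protein, treated 24 h. Reporter mRNA measured by RT-PCR, fluorescent labelling, HpaI digestion and capillary electrophoresis. Induction fitted against DMSO.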

[15] = target: human Thyroid Receptor alpha (THRa1), THRA (gene 7067) (UniProt P10827); assay: ATG_THRa1_TRANS: Attagene TRANS-FACTORIAL HepG2 Assay for human Thyroid Receptor alpha (THRa1) (AID 2283014; active means hit-call score of the fitted dose curve at least 0.9, where 1 is the maximum)
In short: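 Transient HepG2 transfection, NR-Gal4 chimera driving GAL4-UAS reporters; 24 h compound exposure; total RNA, oligo(dT) RT, PCR, fluorescent primer extension, capillary electrophoresis. Upward direction vs DMSO control.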

[16] = target: Retinoic acid receptor alpha (Homo sapiens) (UniProt P10276); assay: ATG_RARa_TRANS: Attagene TRANS-FACTORIAL HepG2 Assay for human Retinoic Acid Receptor alpha (RARa) (AID 2283005; active means hit-call score of the fitted dose curve at least 0.9, where 1 is the maximum)
In short: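 HepG2 cells transiently transfected with multiple reporter units expressing chimeric RARα-GAL4 fusion, with GAL4-UAS-driven reporters. After 24 h compound exposure, reporter mRNA induction quantified by RT-PCR and capillary electrophoresis with fluorescent labeling; gain-of-signal fitted relative to DMSO control.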

[17] = target: Nuclear receptor subfamily 1 group I member 2 (Homo sapiens) (UniProt O75469); assay: ATG_PXR_TRANS: Attagene TRANS-FACTORIAL HepG2 Assay for human Pregnane X Receptor (PXR) (AID 2283008; active means hit-call score of the fitted dose curve at least 0.9, where 1 is the maximum)
In short: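 Read-out is fluorescence of labelled reporter cDNA fragments separated by capillary electrophoresis after RT-PCR and HpaI digestion. Source: HepG2 cells carrying PXR-GAL4/UAS reporter constructs, treated 24 h; activity fitted upward relative to DMSO.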

[18] = target: human Retinoic Acid Receptor gamma (RARg), RARG (gene 5916) (UniProt P13631); assay: ATG_RARg_TRANS: Attagene TRANS-FACTORIAL HepG2 Assay for human Retinoic Acid Receptor gamma (RARg) (AID 2283009; active means hit-call score of the fitted dose curve at least 0.9, where 1 is the maximum)
In short: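 HepG2 transiently transfected with GAL4-UAS reporter units and chimeric NR-Gal4 constructs; 24 h compound exposure. Reporter mRNA quantified by RT-PCR, FAM labeling, HpaI digestion and capillary electrophoresis; gain-of-signal versus DMSO.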

Measured: AC50

Sequence of human Peroxisome Proliferator-activated Receptor alpha (PPARa), PPARA (gene 5465) (Q07869 whole entry, looked up, the tested form may be a part): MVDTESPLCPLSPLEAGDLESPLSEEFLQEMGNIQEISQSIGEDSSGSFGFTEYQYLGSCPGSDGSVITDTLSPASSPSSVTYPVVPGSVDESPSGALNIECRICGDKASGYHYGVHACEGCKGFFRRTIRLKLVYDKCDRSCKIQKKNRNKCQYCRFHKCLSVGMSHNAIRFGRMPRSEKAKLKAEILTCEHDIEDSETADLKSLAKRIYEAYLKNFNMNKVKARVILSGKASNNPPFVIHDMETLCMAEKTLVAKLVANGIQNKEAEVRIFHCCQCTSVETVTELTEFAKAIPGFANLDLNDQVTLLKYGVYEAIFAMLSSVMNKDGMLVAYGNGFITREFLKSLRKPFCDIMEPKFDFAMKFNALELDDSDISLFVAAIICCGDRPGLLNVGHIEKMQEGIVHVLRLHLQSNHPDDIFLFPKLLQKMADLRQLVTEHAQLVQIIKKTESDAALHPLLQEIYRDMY
Sequence of E-selectin (Homo sapiens) (P16581 whole entry, looked up): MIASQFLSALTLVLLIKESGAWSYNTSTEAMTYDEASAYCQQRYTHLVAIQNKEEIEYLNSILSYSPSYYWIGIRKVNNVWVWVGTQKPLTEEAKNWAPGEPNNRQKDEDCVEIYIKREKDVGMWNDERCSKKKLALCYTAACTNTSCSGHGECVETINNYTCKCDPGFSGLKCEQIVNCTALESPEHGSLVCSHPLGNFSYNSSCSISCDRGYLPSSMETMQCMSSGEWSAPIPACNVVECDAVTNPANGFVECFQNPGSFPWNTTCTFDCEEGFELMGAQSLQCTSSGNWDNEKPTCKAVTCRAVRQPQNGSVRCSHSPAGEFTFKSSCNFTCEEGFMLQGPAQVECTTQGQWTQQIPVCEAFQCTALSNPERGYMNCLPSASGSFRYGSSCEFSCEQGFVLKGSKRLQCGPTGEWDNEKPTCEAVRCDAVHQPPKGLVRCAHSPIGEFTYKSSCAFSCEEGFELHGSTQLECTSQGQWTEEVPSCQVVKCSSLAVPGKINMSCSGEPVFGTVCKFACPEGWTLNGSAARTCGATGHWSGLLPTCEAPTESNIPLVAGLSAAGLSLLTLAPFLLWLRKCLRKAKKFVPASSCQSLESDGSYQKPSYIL
Sequence of human Retinoid X Receptor beta (RXRb), RXRB (gene 6257) (P28702 whole entry, looked up, the tested form may be a part): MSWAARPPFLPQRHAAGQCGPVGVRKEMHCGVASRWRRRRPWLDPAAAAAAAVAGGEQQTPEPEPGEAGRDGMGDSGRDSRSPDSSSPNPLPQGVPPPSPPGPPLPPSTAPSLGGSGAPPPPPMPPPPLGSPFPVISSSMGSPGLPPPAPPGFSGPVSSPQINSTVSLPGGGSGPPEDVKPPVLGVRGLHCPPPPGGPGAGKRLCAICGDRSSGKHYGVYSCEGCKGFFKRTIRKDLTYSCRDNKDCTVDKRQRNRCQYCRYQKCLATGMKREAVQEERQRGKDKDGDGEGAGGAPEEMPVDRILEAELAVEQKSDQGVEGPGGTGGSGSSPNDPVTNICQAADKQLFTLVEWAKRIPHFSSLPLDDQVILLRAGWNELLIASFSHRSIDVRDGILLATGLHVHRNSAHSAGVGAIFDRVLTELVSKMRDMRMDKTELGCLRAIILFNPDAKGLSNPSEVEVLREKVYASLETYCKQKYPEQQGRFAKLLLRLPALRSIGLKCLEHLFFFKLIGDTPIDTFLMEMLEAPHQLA
Sequence of Retinoic acid receptor RXR-alpha (Homo sapiens) (P19793 whole entry, looked up, the tested form may be a part): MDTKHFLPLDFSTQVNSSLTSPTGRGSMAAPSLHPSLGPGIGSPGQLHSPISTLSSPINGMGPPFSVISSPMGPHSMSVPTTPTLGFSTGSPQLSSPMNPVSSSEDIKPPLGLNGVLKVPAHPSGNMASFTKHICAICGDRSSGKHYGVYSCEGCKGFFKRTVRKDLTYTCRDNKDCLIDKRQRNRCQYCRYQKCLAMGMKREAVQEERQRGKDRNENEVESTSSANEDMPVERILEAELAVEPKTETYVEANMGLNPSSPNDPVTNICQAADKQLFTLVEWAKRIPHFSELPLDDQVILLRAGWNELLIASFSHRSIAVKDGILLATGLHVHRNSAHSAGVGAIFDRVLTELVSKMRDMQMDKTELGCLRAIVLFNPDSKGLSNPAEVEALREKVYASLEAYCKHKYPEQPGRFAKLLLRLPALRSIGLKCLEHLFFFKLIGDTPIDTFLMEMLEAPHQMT
Sequence of Peroxisome proliferator-activated receptor gamma (Homo sapiens) (P37231 whole entry, looked up, the tested form may be a part): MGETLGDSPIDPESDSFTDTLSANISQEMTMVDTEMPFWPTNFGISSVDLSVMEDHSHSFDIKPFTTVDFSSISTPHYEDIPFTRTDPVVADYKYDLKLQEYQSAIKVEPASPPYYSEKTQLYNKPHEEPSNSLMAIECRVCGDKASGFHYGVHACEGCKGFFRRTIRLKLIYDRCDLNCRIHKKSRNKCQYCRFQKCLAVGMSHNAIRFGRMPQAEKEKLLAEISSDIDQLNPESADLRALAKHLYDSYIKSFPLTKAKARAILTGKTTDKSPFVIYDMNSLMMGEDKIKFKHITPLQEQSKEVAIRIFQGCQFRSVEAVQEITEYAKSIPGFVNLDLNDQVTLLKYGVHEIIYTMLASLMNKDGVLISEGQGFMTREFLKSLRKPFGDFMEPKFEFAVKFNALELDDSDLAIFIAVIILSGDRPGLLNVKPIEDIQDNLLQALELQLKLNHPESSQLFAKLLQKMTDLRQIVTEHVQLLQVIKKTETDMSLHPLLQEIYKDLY
Sequence of human RAR-related Orphan Receptor beta (RORb), RORB (gene 6096) (Q92753 whole entry, looked up, the tested form may be a part): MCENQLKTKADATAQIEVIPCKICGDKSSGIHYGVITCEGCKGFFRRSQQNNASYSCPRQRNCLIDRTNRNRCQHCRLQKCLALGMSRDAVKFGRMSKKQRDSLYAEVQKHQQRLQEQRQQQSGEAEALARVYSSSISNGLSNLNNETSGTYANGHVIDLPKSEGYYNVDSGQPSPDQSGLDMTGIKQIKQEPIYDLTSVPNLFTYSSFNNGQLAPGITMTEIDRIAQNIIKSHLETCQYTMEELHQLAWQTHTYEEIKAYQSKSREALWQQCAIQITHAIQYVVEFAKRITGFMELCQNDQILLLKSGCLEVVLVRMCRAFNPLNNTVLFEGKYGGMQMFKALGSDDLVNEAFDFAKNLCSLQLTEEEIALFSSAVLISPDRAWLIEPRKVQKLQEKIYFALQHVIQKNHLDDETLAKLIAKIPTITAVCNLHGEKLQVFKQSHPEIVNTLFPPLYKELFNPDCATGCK
Sequence of Nuclear receptor subfamily 1 group I member 2 (Homo sapiens) (O75469 whole entry, looked up, the tested form may be a part): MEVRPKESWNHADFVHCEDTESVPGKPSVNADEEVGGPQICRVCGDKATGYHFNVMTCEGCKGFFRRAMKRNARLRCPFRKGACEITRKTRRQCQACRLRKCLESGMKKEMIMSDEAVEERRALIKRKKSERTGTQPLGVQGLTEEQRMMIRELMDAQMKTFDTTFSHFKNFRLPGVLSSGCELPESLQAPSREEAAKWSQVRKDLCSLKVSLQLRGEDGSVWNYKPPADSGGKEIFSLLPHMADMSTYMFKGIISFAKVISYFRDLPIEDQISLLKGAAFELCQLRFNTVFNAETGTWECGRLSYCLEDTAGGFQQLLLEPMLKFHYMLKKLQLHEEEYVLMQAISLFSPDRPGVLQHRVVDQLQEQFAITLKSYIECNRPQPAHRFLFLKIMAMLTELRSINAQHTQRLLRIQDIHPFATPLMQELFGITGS
Sequence of Retinoic acid receptor alpha (Homo sapiens) (P10276 whole entry, looked up, the tested form may be a part): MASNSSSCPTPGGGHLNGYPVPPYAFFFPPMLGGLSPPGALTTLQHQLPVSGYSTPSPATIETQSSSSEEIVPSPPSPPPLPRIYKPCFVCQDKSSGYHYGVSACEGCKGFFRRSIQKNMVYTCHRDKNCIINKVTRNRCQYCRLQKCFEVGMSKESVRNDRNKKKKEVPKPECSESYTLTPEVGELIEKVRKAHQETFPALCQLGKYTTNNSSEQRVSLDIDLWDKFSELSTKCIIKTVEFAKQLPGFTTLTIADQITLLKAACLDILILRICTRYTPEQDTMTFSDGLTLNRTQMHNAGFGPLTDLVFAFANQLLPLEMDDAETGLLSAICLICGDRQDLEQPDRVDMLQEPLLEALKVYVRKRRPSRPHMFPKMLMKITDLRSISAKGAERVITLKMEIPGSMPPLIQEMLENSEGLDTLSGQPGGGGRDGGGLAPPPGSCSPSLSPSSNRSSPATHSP
Sequence of human Thyroid Receptor alpha (THRa1), THRA (gene 7067) (P10827 whole entry, looked up, the tested form may be a part): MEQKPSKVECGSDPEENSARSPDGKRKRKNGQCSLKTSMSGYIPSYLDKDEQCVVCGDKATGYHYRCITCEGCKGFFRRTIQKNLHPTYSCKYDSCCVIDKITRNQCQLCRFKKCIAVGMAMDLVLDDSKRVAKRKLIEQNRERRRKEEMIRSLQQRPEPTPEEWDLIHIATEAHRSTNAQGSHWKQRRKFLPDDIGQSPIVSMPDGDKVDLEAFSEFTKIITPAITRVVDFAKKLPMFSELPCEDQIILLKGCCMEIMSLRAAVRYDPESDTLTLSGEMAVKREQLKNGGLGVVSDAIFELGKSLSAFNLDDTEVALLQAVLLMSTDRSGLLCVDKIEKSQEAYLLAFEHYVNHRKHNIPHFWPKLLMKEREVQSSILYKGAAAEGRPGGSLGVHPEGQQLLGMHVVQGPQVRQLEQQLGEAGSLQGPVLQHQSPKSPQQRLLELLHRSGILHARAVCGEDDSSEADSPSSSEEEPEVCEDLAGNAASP
Sequence of human Retinoic Acid Receptor gamma (RARg), RARG (gene 5916) (P13631 whole entry, looked up, the tested form may be a part): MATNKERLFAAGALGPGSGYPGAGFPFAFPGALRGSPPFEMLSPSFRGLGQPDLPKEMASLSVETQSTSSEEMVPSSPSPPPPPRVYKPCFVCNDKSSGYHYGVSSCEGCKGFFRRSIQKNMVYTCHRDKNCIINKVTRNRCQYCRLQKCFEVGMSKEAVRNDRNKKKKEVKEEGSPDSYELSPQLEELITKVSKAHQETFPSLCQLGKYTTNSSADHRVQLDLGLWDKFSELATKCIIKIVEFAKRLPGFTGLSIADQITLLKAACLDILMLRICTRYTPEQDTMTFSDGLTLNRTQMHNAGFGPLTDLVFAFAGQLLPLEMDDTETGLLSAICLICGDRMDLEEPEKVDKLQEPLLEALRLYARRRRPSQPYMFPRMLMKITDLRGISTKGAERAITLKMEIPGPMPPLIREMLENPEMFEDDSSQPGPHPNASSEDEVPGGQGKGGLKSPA

CC(=O)c1ccc(C)cc1
inactive: [1] | [2] | [3] | [4] | [5] | [6] | [7] | [8] | [9]

CC(C)(C)C1CCC(O)CC1 (centres undefined)
inactive: [10] | [11] | [12] | [13] | [14] | [4] | [15]

O=S(=O)(O)C(F)(F)C(F)(F)OC(F)(F)C(F)(F)F
inactive: [1] | [2] | [3] | [5] | [6] | [7] | [8] | [9]

O=C(C=Cc1ccccc1)OCCCc1ccccc1
active: [17] 22.5 µM | [4] 66.6 µM
inactive: [10] | [16] | [18] | [13] | [14]

CCCCCCCCCOS(=O)(=O)O
active: [12] 30.6 µM
inactive: [10] | [17]
